# Results taken from PubChem BioAssay (NCATS).
# Inconclusive results are not listed. Unmarked numbers belong to inactive results. Calls of active or inactive are those of the source. Calls follow the shape of the dose curve; as a rule, active = well fitted inhibition curve with a large enough effect; inconclusive = small, poorly fitted or top-dose-only effect; inactive = no such curve, though single readings can be large or run the other way.
# Target: Cytochrome P450 3A7 (Homo sapiens) (UniProt P24462)
# Sequence (P24462 whole entry, looked up): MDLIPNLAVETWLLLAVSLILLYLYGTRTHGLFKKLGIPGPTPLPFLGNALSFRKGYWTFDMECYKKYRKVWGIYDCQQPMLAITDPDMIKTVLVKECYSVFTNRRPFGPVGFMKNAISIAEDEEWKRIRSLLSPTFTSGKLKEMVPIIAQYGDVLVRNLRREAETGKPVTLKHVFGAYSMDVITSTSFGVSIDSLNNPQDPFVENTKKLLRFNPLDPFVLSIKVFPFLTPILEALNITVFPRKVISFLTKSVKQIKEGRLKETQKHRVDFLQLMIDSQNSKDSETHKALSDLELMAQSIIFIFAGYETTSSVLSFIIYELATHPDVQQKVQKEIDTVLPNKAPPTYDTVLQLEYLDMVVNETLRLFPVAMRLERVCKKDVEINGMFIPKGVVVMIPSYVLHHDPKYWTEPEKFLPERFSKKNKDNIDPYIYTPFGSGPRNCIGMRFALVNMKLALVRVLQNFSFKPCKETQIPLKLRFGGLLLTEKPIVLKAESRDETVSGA
# Assay: Cytochrome P450 family 3 subfamily A member 7 (CYP3A7) small molecule antagonists: luciferase biochemical qHTS assay (AID 1963596); also: nearly all actives have a fitted effect of over 40% in size
# Settings: P450-Glo CYP3A7 enzyme luminescence, 1 h; series mostly up to 57.4 µM; activity change, negative = inhibition: at the top concentration
# How it was run: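 In this luminescent screen, enzyme and proluciferin substrate meet test compound for 10 min before NADPH regeneration solution drives a 1 h room-temperature reaction; detection reagent halts turnover and luminescence is read 20 min later.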
# % is scaled to controls: 0 for no effect and ±100 for the full control effect; potency is read from the fitted curve at half-maximal effect.
Structure (SMILES),"activity change, negative = inhibition",Potency
CCCCC(=O)O,0%,
CC(C)[C@H]1CC[C@H](C)C[C@H]1O,3.53%,
NCc1c[nH]c(=S)n1C1CCc2c(F)cc(F)cc2C1 (stereo not given),,15.1 µM (active)
CCC(=O)O,3.13%,
CC(C)(C)NCCCNC(=O)c1cccc(Br)c1,-0.932%,
CCOC(=O)c1csc(-n2nc(-c3ccc(F)c(F)c3)c(Cc3ccc(S(N)(=O)=O)cc3)c2N)n1,1.34%,
COC(C)=O,0.408%,
CCc1ccc(OCCn2c(C3CC(=O)N(Cc4ccc(F)cc4)C3)nc3ccccc32)cc1 (stereo not given),9.49%,
Cc1noc(=O)c2ccc(NC(=O)C(O)(CC(C)(C)c3cccc4c3OCC4)C(F)(F)F)cc12 (stereo not given),0%,
CC(NC(=O)C(=O)Nc1c2c(nn1-c1ccccc1)CSC2)c1ccccc1 (stereo not given),-17.8%,
C/C=C/C=C/C(=O)O,1.69%,
O=C(OC(C(F)(F)F)C(F)(F)F)N1CCN(Cc2cccc(Oc3ccccc3)c2)CC1,-14.5%,
COc1ccc(-n2[nH]c(=O)c3[nH]c4cc(Cl)ccc4c(=O)c3c2=O)c(C)c1,4.27%,
Cc1ccc(-n2nc3c(N4CCCC(C(=O)NCc5ccccc5C)C4)nnc(C)c3c2C)cc1 (stereo not given),,0.756 µM (active)
Cc1ncc(C[n+]2csc(CCO)c2C)c(N)n1,-4.34%,
CN[C@@H]1[C@@H](O)[C@@H](O[C@@H]2[C@@H](O)[C@H](O[C@H]3O[C@H]([C@@H](C)NC)CC[C@H]3N)[C@@H](N)C[C@H]2N)OC[C@]1(C)O,-0.432%,
C=CCCCCCCCCC(=O)OC,-0.826%,
COC(=O)c1ccc(C2C=C(c3ccc(Cl)cc3)Nc3nc4ccccc4n32)cc1 (stereo not given),-3.89%,
O=C(Nc1cccc(C2=NCCN2)c1)Nc1cccc(C2=NCCN2)c1,16.9% [at 23.9 µM],
Cc1ccc(CNC(=O)C2CCN(S(=O)(=O)c3c(C)noc3/C=C/c3ccccc3F)CC2)o1,3.63%,

Structure (SMILES),"activity change, negative = inhibition",Potency
CC1(C#N)CCN(c2c(C(=O)N3CCN(S(C)(=O)=O)CC3)cnc3cc(F)c(F)cc23)CC1,,14.1 µM (active)
NC(=O)C(CCC(F)(F)F)N(Cc1ccc(-c2ncon2)cc1F)S(=O)(=O)c1ccc(Cl)cc1 (stereo not given),5.61%,
N#Cc1cc(C2=Nc3ccc(Br)cc3NC(=O)C2)ccn1,-1.74%,
CC(C)c1cccc(O)c(=O)c1,0.829%,
C=CS(=O)(=O)O,0.832%,
CNC1CCN(C(Cc2cccc(-c3ccncc3)c2)C(=O)c2sc3c(F)ccc(F)c3c2Cl)CC1 (stereo not given),,2.39 µM (active)
COc1ccc(C(=O)Nc2ccc3oc(-c4ccc(OC)cc4)nc3c2)cc1,0.861%,
Cc1ccc(C2=Nc3ccccc3N(CC(=O)Nc3ccccc3F)C(=O)C2)cc1C,18.6%,
COc1ccc(NC(=O)Cn2cc(C(=O)c3cccs3)c3ccccc32)cc1,1.58%,
CCCCCCCCCC(=O)O,-13%,
O=S(=O)(O)Oc1ccc(C(c2ccc(OS(=O)(=O)O)cc2)c2ccccn2)cc1,-16.8%,
CCCN(CCc1cccs1)[C@H]1CCc2c(O)cccc2C1,0%,
C=CCNc1nc(NCC=C)nc(N2CCN(C(c3ccc(F)cc3)c3ccc(F)cc3)CC2)n1,-9.96%,
N=C(N)n1cccn1,11.4%,
CC(C)(C)CCN1C[C@@H]2C(CNC(=O)c3cc(Cl)cc(Cl)c3)[C@@H]2C1 (stereo not given in full),-24.7%,
O=C(O)C1CN(Cc2ccc(-c3nc4cc(Cc5ccccc5F)ccc4s3)c(F)c2)C1,-6.84% [at 11.5 µM],
CCC[C@H](N[C@@H](C)C(=O)N1[C@H](C(=O)O)C[C@@H]2CCCC[C@@H]21)C(=O)OCC,-0.139%,
CCCCCCCCNC(C)C(O)c1ccc(SC(C)C)cc1 (stereo not given),-2.67%,
Nc1c(CC(=O)O)cccc1C(=O)c1ccccc1,-14.8%,
C[C@@H](C(=O)O)c1ccc(-c2ccccc2)c(F)c1,5.93%,
